# Test results: the supplement of paper PMC6555819
# Test system: VDR:RXRa (NR concentration 270 nM, RXRa partner concentration 90 nM)
# Test: PBM binding z-score (relative to random genomic background probes); higher = stronger binding; sequences stand for … in GC…GCGATTGACAGCGTAGAATGAAGG
# Method: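 Protein-binding microarray (Agilent 4x180K custom design, double-stranded 60-nt probes: 5' GC cap, 34-nt variable region, 24-nt constant primer region; full probe sequence given). Purified or IVT nuclear receptor:RXRα heterodimers (3:1 NR:RXRα, mostly 270:90 nM) or homodimers were incubated for 1 h in PBS with 2% milk and no ligand, then detected with Alexa488 antibodies. Fluorescence from o1-orientation probes (~5 replicates averaged) was converted to z-scores against 500 random hg19 background probes. Variable regions are seed direct-repeat (DR0–DR5) sites, all their single-nucleotide variants and half-site ablations.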
row,Sequence,PBM binding z-score
1,GTACCAAGGGGAATAGGTCGTTGATGAGTAGGCG,0.104
2,AGTCAAAGTTCAGGACGAGGTAACGTAGAGCACG,2.91
3,TCTAGTTGGTCACGGAGGTCACACTCGACGGGTA,5.86
4,ATACCAAGGTGATCGTGAGGTCGTTGCTACTAAC,3.4
5,AGAATGAGGTTATTAAGAACAGGGAATTGCGGTC,1.83
6,GCTAGCAGGCCATTTGGGTCAATCAATGACGGGC,0.778
7,ACTCGGAGGACAAAGGTCAGCGCTACGCCAGTGA,3.41
8,TCTTGTAGACCAAAGGTTAAGAAAGCCGAAGCCT,0.807
9,AGAACGAGGGCAATGAATTGATAGCACGGGTGGC,0.305
10,AGTCAAAGTTCAGGACGTGGTAACGTAAAGCACG,2.12
11,CCGACTGGGGCAGAAACGTTACCATACCATCCGG,-0.901
12,ACTATTAGTTGAGACGAGGGTAACCGATAGGTTG,0.26
13,ATCTTTAGGTAAAAGTTCAGTGAATCCCGAGGAT,1.43
14,GCGACTGGGGCAAAGCATGTTACCATAAGGTTGG,-0.497
15,AGAATGAGGTTATACGTAGATCAGGGAAGAAAGT,1.52
16,CCTGGTTGGTCAGGAGGTCACACACCGGATATGA,3.73
17,ACTATTAGTTGAGACGAGGTCAACCGATAGGTTG,4.47
18,CCTACTGGGCCATCAGGTCAATGATATCAACGTT,1.4
19,GGAACGAGCGCAAGTTGATAGCAGAGTTTGATGG,-0.693
20,CCTGCTAGGTCAATGGCCAGCTAAAGCAGCTCGC,0.561

row,Sequence,PBM binding z-score
1,TTTTGTAGATCAACAGGAGGTTAAGAAAGATCGA,0.859
2,CCTTACGGGTCACTCCCGGTTATAGCATCGGAGT,3.03
3,CCGACTGGCGCAGAAAGGTTACCATACCATCCGG,0.29
4,GTACCAAGGTGTATAGGTCGTTGATGAGTAGGCG,0.168
5,CCTACTGGGCCATCAGGTCATTGTTATCAACGTT,1.52
6,ATTACAGGGTCATCGTAGGCCAGAGTACGCACAG,5.39
7,CAAACTAGGTTAAGGTCAAAGTCGGTTTGTGCCA,4.8
8,TCTAGTAGATCAAAGGTTAAGAAAGCCGAAGCCT,1.37
9,TAGCCTAGGTCATGGGCCAGCATACCACGCGAAC,1.68
10,CTCGAAAGGACGGTTGAGGTGAGTATACGGATAA,-0.266
11,CCTCGGAGGACAACAGGAGGTCTGAGCTGCCAGA,-0.681
12,TCTAGCAGACCAGAGGGTCACTCAAGAGGTACGG,1.08
13,CGTCAAAGTTCAACTAAGCTAACGTAAAGCACGC,4.35
14,CGAACGAGGGCATGAGTCGATAGCAAATGCCGAT,0.359
15,GCAGACAGGTGAAACGCAGGTCACTCAGGGTGGC,2.28
16,CCTTACGGGTCAAGGTTATTGCACGGGTGGTACG,3.42
17,GCGACTGGGGCATCAGCAGGTTACCTTAACTTAA,-0.355
18,TCTATTAGTTGATTAGTGCAACCGAAACAGCGGA,0.827
19,TCTTGTAGATCAGCAGGTTATGAAAGCTGGCCAA,0.359
20,ATCGAAAGGTCGAAGTGAGTATAGAGAAAGGGAA,2.7
